PubChem BioAssay (Tox21)
Inconclusive results are not listed. The source made the active and inactive calls. Unless noted, the call rests on the fitted dose curve.

What was measured:
[1] = Nuclear factor erythroid 2-related factor 2/antioxidant responsive element (Nrf2/ARE) small molecule agonists: luciferase reporter gene qHTS assay in human keratinocytes (AID 1919969); further: nearly all actives have a fitted effect of over 35% in size
[2] = target: Gonadotropin-releasing hormone receptor (Homo sapiens) (UniProt P30968); assay: Human gonadotropin-releasing hormone receptor (GnRHR) small molecule agonists, calcium flux assay in GnRHR-HEK293 cells (AID 1920063); further: nearly all actives have a fitted effect of over 35% in size
Chain of Gonadotropin-releasing hormone receptor (Homo sapiens) (P30968 whole entry, looked up): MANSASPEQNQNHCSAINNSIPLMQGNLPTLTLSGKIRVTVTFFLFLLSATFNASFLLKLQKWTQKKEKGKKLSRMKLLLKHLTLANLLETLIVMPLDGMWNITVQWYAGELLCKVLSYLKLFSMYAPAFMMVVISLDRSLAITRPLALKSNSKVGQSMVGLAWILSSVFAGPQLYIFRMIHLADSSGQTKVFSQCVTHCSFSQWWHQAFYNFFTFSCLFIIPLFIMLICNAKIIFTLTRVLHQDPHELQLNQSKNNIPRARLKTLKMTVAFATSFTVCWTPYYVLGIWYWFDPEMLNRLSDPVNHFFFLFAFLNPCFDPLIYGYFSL
In short: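 We seeded human GnRHR-expressing HEK293 cells for 18 hours, loaded them with calcium dye for an hour at 37 C, added test compounds, and recorded fluorescence intensity kinetically for three minutes.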

[3] = target: KiSS-1 receptor (Homo sapiens) (UniProt Q969F8); assay: Human kisspeptin (KISS1R) small molecule agonists, calcium flux assay in KISS1R-HEK293 cells (AID 1920064; active means well fitted activation curve with a large enough effect in the repeat runs)
Chain of KiSS-1 receptor (Homo sapiens) (Q969F8 whole entry, looked up): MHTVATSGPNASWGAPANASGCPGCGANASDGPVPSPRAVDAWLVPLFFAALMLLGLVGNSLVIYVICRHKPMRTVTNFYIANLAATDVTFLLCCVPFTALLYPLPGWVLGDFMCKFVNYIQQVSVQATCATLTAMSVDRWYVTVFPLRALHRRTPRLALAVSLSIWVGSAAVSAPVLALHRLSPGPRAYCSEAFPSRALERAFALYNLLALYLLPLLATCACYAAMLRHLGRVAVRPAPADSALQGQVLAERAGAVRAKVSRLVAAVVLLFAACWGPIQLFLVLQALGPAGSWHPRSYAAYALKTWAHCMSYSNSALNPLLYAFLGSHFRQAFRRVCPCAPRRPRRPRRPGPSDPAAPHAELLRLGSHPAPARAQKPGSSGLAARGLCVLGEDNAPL
In short: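 Kinetic calcium assay, 1 s sampling over 3 min at Ex/Em 480/540, in HEK293 cells engineered with human KISS1R; compounds delivered in DMSO after 1 h dye loading.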

[4] = G protein-coupled receptor (GPCR) small molecule agonists, calcium flux assay: HEK293 wild type cell line counter screen (AID 1920065)
In short: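 Calcium-sensitive dye, loaded 1 h at 37 C into cells cultured 18 h, reports compound-evoked calcium release as fluorescence (Ex/Em 480/540), measured over 3 min. Agonist mode; 15-point titrations, triplicate.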

[5] = p53 small molecule agonists, cell-based qHTS assay with human liver microsomes (AID 1963577);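 further: p53 response element beta-lactamase reporter cells with liver microsomes plus NADPH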
In short: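 HLM-supplemented p53RE-bla reporter assay: 16 h compound exposure at 37 C, microsomes and NADPH each 0.5 mg/mL final, read by fluorescence intensity.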

[6] = p53 small molecule agonists, cell-based qHTS assay with rat liver microsomes (AID 1963578)
In short: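 Quantitative HTS of the Tox21 10K library: p53RE-bla cells, rat liver microsomes plus NADPH at 0.5 mg/mL final each, 16 h at 37 C, beta-lactamase fluorescence detection.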

[7] = p53 small molecule agonists, cell-based qHTS assay with human liver microsomes: qHTS cell viability counter screen (AID 1963579); further: nearly all actives have a fitted effect of over 45% in size
In short: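 Viability of p53RE-bla cells is measured as CellTiter-Glo luminescence following a 16 h, 37 C incubation with compound, liver microsomes from human donors and NADPH.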

[8] = p53 small molecule agonists, cell-based qHTS assay with rat liver microsomes: qHTS cell viability counter screen (AID 1963580); further: nearly all actives have a fitted effect of over 45% in size
In short: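 In HCT-116 cells carrying a p53 response element-bla reporter, compounds were metabolically activated in situ by rat liver microsomes with NADPH over 16 h. Cell ATP content then served as the cytotoxicity measure.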

[9] = p53 small molecule agonists, cell-based qHTS assay: qHTS cell viability counter screen (AID 1963581); further: nearly all actives have a fitted effect of over 45% in size
In short: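 Following 5 h attachment, HCT-116 p53RE-bla cells took up compound for 16 h at 37 C; the reporter was read with B/G FRET substrate (2 h RT), and viability then via CellTiter-Glo ATP luminescence.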

[10] = p53 small molecule agonists, cell-based qHTS assay (AID 1963582; active means well fitted activation curve with a large enough effect in the signal ratio in the repeat runs, not every such curve was filed as active; the % refers to the signal ratio)
In short: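 In this cell-based concentration-response screen, a p53 response element drives beta-lactamase; cells received DMSO-borne compounds after 5 h culture and were incubated a further 16 h before FRET substrate development.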

[11] = target: 5-hydroxytryptamine receptor 2A (Homo sapiens) (UniProt P28223); assay: 5-hydroxytryptamine receptor 2A (HTR2A) small molecule antagonists, cell-based qHTS assay (AID 1963586); further: nearly all actives have a fitted effect of over 45% in size
Chain of 5-hydroxytryptamine receptor 2A (Homo sapiens) (P28223 whole entry, looked up): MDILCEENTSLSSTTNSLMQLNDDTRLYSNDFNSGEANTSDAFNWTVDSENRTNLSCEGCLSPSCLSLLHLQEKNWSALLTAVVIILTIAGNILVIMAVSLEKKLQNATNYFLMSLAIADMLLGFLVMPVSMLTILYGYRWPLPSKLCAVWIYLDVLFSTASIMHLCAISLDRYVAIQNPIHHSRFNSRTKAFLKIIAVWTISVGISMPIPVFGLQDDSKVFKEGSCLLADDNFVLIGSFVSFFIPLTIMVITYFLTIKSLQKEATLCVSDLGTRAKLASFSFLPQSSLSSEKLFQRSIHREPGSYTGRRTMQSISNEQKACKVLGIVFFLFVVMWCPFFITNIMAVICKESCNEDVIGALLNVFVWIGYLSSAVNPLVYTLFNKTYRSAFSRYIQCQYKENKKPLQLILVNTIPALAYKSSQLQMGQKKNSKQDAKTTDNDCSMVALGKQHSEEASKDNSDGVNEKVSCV
In short: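 Antagonist-mode intracellular calcium assay: DOI (4 nM) added after 5 min compound pre-incubation at room temperature to dye-loaded HTR2A-CHO cells. Fluorescence followed for 3 min, sampled every second.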

[12] = target: 5-hydroxytryptamine receptor 2A (Homo sapiens) (UniProt P28223); assay: 5-hydroxytryptamine receptor 2A (HTR2A) small molecule agonists, cell-based qHTS assay (AID 1963587); further: nearly all actives have a fitted effect of over 30% in size
In short: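 HTR2A-CHO cells, plated 18 h at 37 C/5% CO2, dye-loaded 1 h at 37 C; compounds in DMSO added by pin tool (agonist mode). Intracellular calcium flux read as kinetic fluorescence on FDSS over 2 min at 1 s intervals.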

[13] = target: Muscarinic acetylcholine receptor M1 (Homo sapiens) (UniProt P11229); assay: Cholinergic receptor muscarinic 1 (CHRM1) small molecule antagonists, cell-based qHTS assay (AID 1963588); further: nearly all actives have a fitted effect of over 40% in size
Chain of Muscarinic acetylcholine receptor M1 (Homo sapiens) (P11229 whole entry, looked up): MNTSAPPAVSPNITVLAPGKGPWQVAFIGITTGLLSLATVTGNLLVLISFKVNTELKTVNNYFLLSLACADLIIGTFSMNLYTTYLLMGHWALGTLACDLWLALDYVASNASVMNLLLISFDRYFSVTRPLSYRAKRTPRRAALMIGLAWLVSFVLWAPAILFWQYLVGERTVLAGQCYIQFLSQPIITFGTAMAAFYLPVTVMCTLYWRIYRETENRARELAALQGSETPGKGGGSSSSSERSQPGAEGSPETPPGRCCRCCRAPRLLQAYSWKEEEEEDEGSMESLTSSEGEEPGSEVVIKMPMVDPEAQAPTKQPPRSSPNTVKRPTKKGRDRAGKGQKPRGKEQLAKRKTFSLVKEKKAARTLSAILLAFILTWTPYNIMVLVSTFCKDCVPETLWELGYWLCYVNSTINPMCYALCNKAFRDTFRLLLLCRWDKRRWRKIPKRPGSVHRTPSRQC
In short: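 CHRM1-CHO calcium-flux assay, antagonist mode. Cells were seeded 18 h, dye-loaded 1 h at 37 C and given compound for 5 min at RT, then acetylcholine was added at 50nM. FDSS fluorescence was read 3 min; 15 concentrations, three runs.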

[14] = target: Muscarinic acetylcholine receptor M1 (Homo sapiens) (UniProt P11229); assay: Cholinergic receptor muscarinic 1 (CHRM1) small molecule agonists, cell-based qHTS assay (AID 1963589); further: nearly all actives have a fitted effect of over 35% in size
In short: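 Measures agonist-induced intracellular calcium rise. Stable human CHRM1 CHO line, 1 h dye load at 37 C, compounds from DMSO, kinetic fluorescence read.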

[15] = target: Beta-2 adrenergic receptor (Homo sapiens) (UniProt P07550); assay: Adrenergic beta2 receptor (ADRB2) small molecule antagonists, cell-based qHTS assay (AID 1963592); further: series mostly up to about 92 µM; nearly all actives have a fitted effect of over 50% in size
Chain of Beta-2 adrenergic receptor (Homo sapiens) (P07550 whole entry, looked up): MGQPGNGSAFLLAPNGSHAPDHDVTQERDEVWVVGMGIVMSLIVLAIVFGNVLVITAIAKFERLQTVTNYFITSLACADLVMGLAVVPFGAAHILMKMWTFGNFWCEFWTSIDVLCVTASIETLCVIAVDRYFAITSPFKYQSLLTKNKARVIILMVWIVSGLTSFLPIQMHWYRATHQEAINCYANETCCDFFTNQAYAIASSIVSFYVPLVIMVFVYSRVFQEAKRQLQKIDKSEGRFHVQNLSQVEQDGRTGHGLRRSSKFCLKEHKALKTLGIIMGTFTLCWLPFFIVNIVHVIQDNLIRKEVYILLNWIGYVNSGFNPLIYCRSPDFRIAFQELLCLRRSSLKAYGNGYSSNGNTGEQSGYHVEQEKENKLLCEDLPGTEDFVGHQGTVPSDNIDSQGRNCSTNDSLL
In short: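 Cells (CHO, stable ADRB2 overexpression) incubated 18-20hr at 37C; compounds added from DMSO; agonist mix (1nM isoproterenol, 100uM IBMX, 25uM Ro-20-1724) added; 0.5hr RT; d2-cAMP and anti-cAMP-cryptate added; 1hr RT; 665/615 nm read.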

[16] = target: Beta-2 adrenergic receptor (Homo sapiens) (UniProt P07550); assay: Adrenergic beta2 receptor (ADRB2) small molecule agonists, cell-based qHTS assay (AID 1963593);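 further: CHO cells stably overexpressing human ADRB2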
In short: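 CHO cells stably over-expressing ADRB2 were plated overnight at 37C, then dosed with compounds plus a stimulation mix containing 100uM IBMX and 25uM Ro-20-1724 for 0.5hr at room temperature. cAMP was measured by HTRF competition, 1hr.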

[17] = target: D(2) dopamine receptor (Homo sapiens) (UniProt P14416); assay: Dopamine D2 receptor (DRD2) small molecule agonists, cell-based qHTS assay (AID 1963594); further: nearly all actives have a fitted effect of over 35% in size
Chain of D(2) dopamine receptor (Homo sapiens) (P14416 whole entry, looked up): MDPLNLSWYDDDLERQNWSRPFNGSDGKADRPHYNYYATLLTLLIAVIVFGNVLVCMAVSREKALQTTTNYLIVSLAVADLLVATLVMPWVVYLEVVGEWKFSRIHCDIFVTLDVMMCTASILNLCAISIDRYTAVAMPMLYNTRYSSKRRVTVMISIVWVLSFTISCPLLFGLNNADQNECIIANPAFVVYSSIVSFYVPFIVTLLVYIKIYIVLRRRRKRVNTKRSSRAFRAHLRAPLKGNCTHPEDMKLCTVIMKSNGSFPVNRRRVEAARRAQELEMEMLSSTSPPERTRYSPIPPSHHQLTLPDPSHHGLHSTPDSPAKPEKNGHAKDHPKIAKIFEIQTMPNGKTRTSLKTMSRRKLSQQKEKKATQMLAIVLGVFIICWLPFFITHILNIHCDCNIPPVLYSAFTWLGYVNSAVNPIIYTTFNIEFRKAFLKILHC
In short: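 HEK293 cells stably expressing DRD2 were cultured 24 h at 37 C, then given Ro20-1724 (0.1 mM final) and compounds for 10 min at room temperature. NKH477 (200nM) was then added for 30 min. cAMP was read by HTRF.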

[18] = target: D(2) dopamine receptor (Homo sapiens) (UniProt P14416); assay: Dopamine D2 receptor (DRD2) small molecule antagonists, cell-based qHTS assay (AID 1963595; active means well fitted inhibition curve with a large enough effect in the signal ratio in the repeat runs, with a control signal flat; the % refers to the signal ratio)
In short: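 HEK293 cells stably expressing DRD2, preincubated with 0.1 mM Ro20-1724 and compounds 10 min, were stimulated with 200 nM NKH477 plus 12 nM quinpirole for 30 min at room temperature; cAMP measured by HTRF (665/620 nm).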

[19] = cAMP Responsive Elements (CRE) small molecule antagonists, cell-based qHTS assay (AID 1963591; active means well fitted inhibition curve with a large enough effect in the signal ratio in the repeat runs, not every such curve was filed as active; the % refers to the signal ratio)
In short: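 HEK293T cells carrying a CRE-driven beta-lactamase reporter receive compound and NKH477 (0.25 uM final) for 3 h. Fluorescence from LiveBLAzer B/G FRET substrate is read after 2 h at room temperature.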

[20] = cAMP Responsive Elements (CRE) small molecule agonists, cell-based qHTS assay (AID 1963590)
In short: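 A CRE-responsive beta-lactamase reporter in HEK 293T cells was used. Treatment ran 3 h at 37 C; detection used LiveBLAzer B/G FRET substrate for 2 h at room temperature.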

Measured: Potency

CCCCC(=O)O[C@]1(C(=O)CO)CC[C@H]2[C@@H]3CCC4=CC(=O)CC[C@]4(C)[C@H]3[C@@H](O)C[C@@]21C
not listed: [19] | [20]
inactive: all other assays above

COc1cc2nc(Cl)nc(N)c2cc1OC
not listed: [11] | [16] | [17] | [20]
inactive: all other assays above

CCCCOc1cc(C(=O)NCCN(CC)CC)c2ccccc2n1
not listed: [11] | [12] | [19]
inactive: all other assays above

NC(=O)NC(=O)Cc1ccccc1
not listed: [9] | [11] | [12] | [13] | [14] | [17] | [20]
inactive: all other assays above

C#CCOC(=O)[C@@H](C)Oc1ccc(Oc2ncc(Cl)cc2F)cc1
not listed: [9] | [16] | [20]
inactive: all other assays above

O=c1[nH]c(=O)n([C@H]2C[C@H](O)[C@@H](CO)O2)cc1I
not listed: [11] | [12] | [13] | [14] | [16]
inactive: all other assays above
